From publication PMC10726135, “HNF4α isoforms regulate the circadian balance between carbohydrate and lipid metabolism in the liver” come the findings set out here.

Whole data set: some 18,000 sequences, median “log2 normalized intensity” near 0.36, cut for the highest 2% near 7.3. Many of the other results were omitted from the sample, so the highest values are more common in it than they were.

For this assay, the target named is T1, HNF4alpha8 (COS-7 nuclear extract) (Homo sapiens, UniProt P41235-5 1-452).
T1 sequence: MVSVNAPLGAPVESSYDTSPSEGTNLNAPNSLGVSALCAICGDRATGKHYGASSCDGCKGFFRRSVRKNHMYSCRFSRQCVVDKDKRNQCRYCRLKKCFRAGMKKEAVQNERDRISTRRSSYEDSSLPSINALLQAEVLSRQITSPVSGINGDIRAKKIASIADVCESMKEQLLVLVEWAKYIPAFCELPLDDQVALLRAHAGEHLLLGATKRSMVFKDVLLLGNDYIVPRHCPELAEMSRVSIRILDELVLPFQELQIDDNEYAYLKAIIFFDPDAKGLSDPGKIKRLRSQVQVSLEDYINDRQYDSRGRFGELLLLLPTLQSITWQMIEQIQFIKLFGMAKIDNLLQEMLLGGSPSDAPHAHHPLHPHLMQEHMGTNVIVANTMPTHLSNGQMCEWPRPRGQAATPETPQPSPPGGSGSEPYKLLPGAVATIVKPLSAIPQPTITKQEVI
Description: protein-binding microarray; COS-7 nuclear extract on double-stranded Agilent 4x180k PBM; binding buffer, salt, pH and temperature not given in the material; high values mean tight binding. The settings on record: chain copies: 2; label: 3' end of strand 1 on the slide; dsDNA, one strand shown. The essentials: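 A human HNF4α isoform was expressed in COS-7 cells by transient CaPO4 transfection, and nuclear extracts were prepared. These were applied to a custom Agilent SurePrint G3 4x180k array carrying ~44,000 test sequences in quadruplicate as double-stranded ~60-nt oligonucleotides, and an Agilent G2565CA scanner imaged bound HNF4α at 2-µm resolution. The background-corrected, normalized gProcessedSignal from Agilent software was used as the binding signal.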
Turning to “CCCGGACCAGGCCGGGTCACGTGGGTCCAGGCCTAGGGAGATTAGAGTATCGGTCGA”, the binding signal is 3.63 log2 normalized intensity.

As to “GAGAGTTCCCTTGGAATGCCAGATGACCTTGCCTAGGGAGATTAGAGTATCGGTCGA”, the binding signal came out at 4.6 log2 normalized intensity.

“TTGGCTCTTATGTCCCTCCTGACCTTTGGAGCCTAGGGAGATTAGAGTATCGGTCGA”: the binding signal worked out at 9.16 log2 normalized intensity.

On to “ACTTCTGAGTTTTATCAGCTTCCCTGAGATGCCTAGGGAGATTAGAGTATCGGTCGA”, for which the binding signal stood at -0.495 log2 normalized intensity.

Consider “TGTCTTCTGACCTTTGGCAATATCTCCCAGGCCTAGGGAGATTAGAGTATCGGTCGA”, for which the binding signal was determined as 3.96 log2 normalized intensity.

As for “AGATCCATTGCATGTGCATTTCACAATAGGGCCTAGGGAGATTAGAGTATCGGTCGA”, the binding signal was found to be 0.639 log2 normalized intensity.

“TGCCCTTTGCCTGGTGATCTTTGTTAGACCGCCTAGGGAGATTAGAGTATCGGTCGA”: the binding signal turned out to be 3.02 log2 normalized intensity.

With “AGGATGGGCCATGACCTTTACCCCCATTTGGCCTAGGGAGATTAGAGTATCGGTCGA”, the binding signal was 8.39 log2 normalized intensity.

In the case of “TCAGATGAGACTTTGGACTTTTGAACTAAGGCCTAGGGAGATTAGAGTATCGGTCGA”, the binding signal was 7.23 log2 normalized intensity.

In the case of “TATCTTCTTTCAGTGTTGACCTTTGAACATGCCTAGGGAGATTAGAGTATCGGTCGA”, the binding signal was determined as 9.23 log2 normalized intensity.

On to “GTTCTCTGGGCTTTTTGATCTTGTCACATTGCCTAGGGAGATTAGAGTATCGGTCGA”, for which the binding signal worked out at 1.99 log2 normalized intensity.

For the sequence “CAAGTTGCAGGGATGGACTTTAATCTCCAAGCCTAGGGAGATTAGAGTATCGGTCGA”, the binding signal was determined as 5.83 log2 normalized intensity.

Turning to “AAGACTTTGGACTTTGGACCTGAGGCTTTTGCCTAGGGAGATTAGAGTATCGGTCGA”, the binding signal was determined as 10.3 log2 normalized intensity.

With “CCCCGCCCGCAGCCCAGTCTTGGCCCCACCGCCTAGGGAGATTAGAGTATCGGTCGA”, the binding signal is 6.38 log2 normalized intensity.

Take “CTTTGACCCTGTTTTGTAAACTCCCTTTGAGCCTAGGGAGATTAGAGTATCGGTCGA”: the binding signal amounted to 2.04 log2 normalized intensity.

Consider “CCTGCAAGGACAAAGGTCATGTTTTCAAACGCCTAGGGAGATTAGAGTATCGGTCGA”, for which the binding signal came out at 6.34 log2 normalized intensity.

For “TATATTCAACCCCCACTTCCTGACTTGGCCGCCTAGGGAGATTAGAGTATCGGTCGA”, the binding signal came out at 3.85 log2 normalized intensity.

Take “TGTGGTAATAAGTTGGTGGACGCTGGGGAAGCCTAGGGAGATTAGAGTATCGGTCGA”: the binding signal was 0.488 log2 normalized intensity.

As for “GCAGTGAGGGTGGGTTCAAAGGTCAGAAAAGCCTAGGGAGATTAGAGTATCGGTCGA”, the binding signal was 8.97 log2 normalized intensity.

For the sequence “TTCCCTGAGTTTCCATTAACTGAACCTAGAGCCTAGGGAGATTAGAGTATCGGTCGA”, the binding signal came out at 1.69 log2 normalized intensity.

“GGACTTTGGGCTGTGTTTTGCCCCTGCAGAGCCTAGGGAGATTAGAGTATCGGTCGA”: the binding signal was 4.12 log2 normalized intensity.

As for “TTTGATGGACATTGCTGGTGGTGGTAGATCGCCTAGGGAGATTAGAGTATCGGTCGA”, the binding signal worked out at 1.45 log2 normalized intensity.

In the case of “CCACTGCGACCTTTGCCCTCCCTAAATCCAGCCTAGGGAGATTAGAGTATCGGTCGA”, the binding signal worked out at 7.84 log2 normalized intensity.

For the sequence “CTCTGAGATTCGGTGAGGGATTGTTTAGGTGCCTAGGGAGATTAGAGTATCGGTCGA”, the binding signal was 0.829 log2 normalized intensity.

Consider “GAGGTCTGGACCCTTGGCACTTTCACGATAGCCTAGGGAGATTAGAGTATCGGTCGA”, for which the binding signal was found to be 1.79 log2 normalized intensity.

In the case of “TGAGACTTTGGACTTTTGAACTAAGGCTGGGCCTAGGGAGATTAGAGTATCGGTCGA”, the binding signal was found to be 5.5 log2 normalized intensity.

Regarding “AACGGCCCAGGGTTAGAGGATGACCTTCCCGCCTAGGGAGATTAGAGTATCGGTCGA”, the binding signal stood at 3.71 log2 normalized intensity.

For the sequence “ACACTTGCCCTTTGCCCTCACTGGTAGAAGGCCTAGGGAGATTAGAGTATCGGTCGA”, the binding signal is 5.8 log2 normalized intensity.

Turning to “ATTCTTTGCCATGACCTTTGAAGCCCAGAAGCCTAGGGAGATTAGAGTATCGGTCGA”, the binding signal is 5.57 log2 normalized intensity.

Regarding “TTGTGGCAGTGAGAACAGGTTCATTCTTTAGCCTAGGGAGATTAGAGTATCGGTCGA”, the binding signal was determined as 0.687 log2 normalized intensity.

“AGCAATTCAAATTCTTTGCCATGACCTTTGGCCTAGGGAGATTAGAGTATCGGTCGA”: the binding signal amounted to 6.24 log2 normalized intensity.

Consider “ATTTCTAGGTTTGATCTTTGCCCTACAATTGCCTAGGGAGATTAGAGTATCGGTCGA”, for which the binding signal was 6.36 log2 normalized intensity.

On to “CAAGGGTCAGTTCATTAAAAAAAAAAAAAAGCCTAGGGAGATTAGAGTATCGGTCGA”, for which the binding signal is 0.208 log2 normalized intensity.

As for “TCTCTGGCTTGATCCCTGAACTTTGCTCCCGCCTAGGGAGATTAGAGTATCGGTCGA”, the binding signal is 8.76 log2 normalized intensity.

Turning to “GCCAGAACTGAGCCCTGGTTTATCTGTTGTGCCTAGGGAGATTAGAGTATCGGTCGA”, the binding signal amounted to 0.861 log2 normalized intensity.

For “GCCACCCATCAGTGGACTTTGACCTTGTTTGCCTAGGGAGATTAGAGTATCGGTCGA”, the binding signal is 10.8 log2 normalized intensity.

“CCCCCCAAGTTGAAGCCATCCTCCCACCTCGCCTAGGGAGATTAGAGTATCGGTCGA”: the binding signal amounted to 5.73 log2 normalized intensity.

In the case of “TTACCATATTTACTTATGGTTTGACCCTGCGCCTAGGGAGATTAGAGTATCGGTCGA”, the binding signal was found to be 5.23 log2 normalized intensity.

As to “TCTTGACCAGGCAAGCTTGACCTTTGATCCGCCTAGGGAGATTAGAGTATCGGTCGA”, the binding signal is 10 log2 normalized intensity.

“CCTGCCTCTCCTCTGAGCTTCATCCTGACCGCCTAGGGAGATTAGAGTATCGGTCGA”: the binding signal turned out to be 1.7 log2 normalized intensity.

On to “TGGGGACCTTTGGGCTCTGACCCGAAGGGTGCCTAGGGAGATTAGAGTATCGGTCGA”, for which the binding signal is 2.6 log2 normalized intensity.

As to “CTTCCCAGCTGCTGGTCAAAGGGCATTACTGCCTAGGGAGATTAGAGTATCGGTCGA”, the binding signal was found to be 5.83 log2 normalized intensity.

As for “ATATGAAAGAGCCATGGACTGCTGACCTTTGCCTAGGGAGATTAGAGTATCGGTCGA”, the binding signal came to 7.13 log2 normalized intensity.

For “CAAGGAAAGATAAATAGTGACAAATTGTATGCCTAGGGAGATTAGAGTATCGGTCGA”, the binding signal came to -0.0347 log2 normalized intensity.
